IDE exosite inh – insulin-degrading enzyme (human) exo-site inhibition | AID 1259349 | P14735 | purified IDE, FL-6b probe fluorescence polarization; stronger effect = lower value | 17,000 tested, 6.3% active | z-score at 20 µM;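 active = z-score of -3 or lower, meaning strong loss of probe binding signal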;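 note: His-tagged human IDE residues 42-1019 made in E. coli with 30 nM FL-6b probe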
Target sequence (P14735 42-1019 limits assumed): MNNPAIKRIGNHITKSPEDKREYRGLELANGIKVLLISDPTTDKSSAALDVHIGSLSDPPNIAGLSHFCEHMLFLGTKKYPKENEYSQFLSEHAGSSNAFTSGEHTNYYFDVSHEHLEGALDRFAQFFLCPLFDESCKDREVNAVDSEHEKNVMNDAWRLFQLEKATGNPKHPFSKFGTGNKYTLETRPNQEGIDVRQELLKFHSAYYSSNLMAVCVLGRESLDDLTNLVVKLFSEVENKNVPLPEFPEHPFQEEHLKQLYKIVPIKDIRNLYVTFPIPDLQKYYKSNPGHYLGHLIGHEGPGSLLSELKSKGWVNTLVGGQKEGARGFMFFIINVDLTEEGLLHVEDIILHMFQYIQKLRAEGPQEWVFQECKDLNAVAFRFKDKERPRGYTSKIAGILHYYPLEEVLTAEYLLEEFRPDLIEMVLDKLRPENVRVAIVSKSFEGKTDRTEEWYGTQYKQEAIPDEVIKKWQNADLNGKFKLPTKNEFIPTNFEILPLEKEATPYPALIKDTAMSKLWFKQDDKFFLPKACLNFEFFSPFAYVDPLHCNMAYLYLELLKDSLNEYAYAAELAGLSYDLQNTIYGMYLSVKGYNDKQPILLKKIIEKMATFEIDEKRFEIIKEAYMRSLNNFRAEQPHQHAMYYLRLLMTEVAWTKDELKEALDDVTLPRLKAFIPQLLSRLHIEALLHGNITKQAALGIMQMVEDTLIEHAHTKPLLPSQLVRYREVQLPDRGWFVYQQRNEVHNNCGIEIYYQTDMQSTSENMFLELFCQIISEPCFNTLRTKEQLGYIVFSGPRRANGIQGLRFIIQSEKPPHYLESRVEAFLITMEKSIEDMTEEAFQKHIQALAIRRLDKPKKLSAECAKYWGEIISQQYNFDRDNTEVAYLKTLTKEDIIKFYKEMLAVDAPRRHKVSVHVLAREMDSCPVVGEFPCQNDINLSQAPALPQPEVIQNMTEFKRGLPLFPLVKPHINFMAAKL
* hit, by the source's call. The sample as a whole holds a higher share of hits than the screen did.

SMILES	IDE exosite inh
OC[C@H]1[C@H](c2ccc(C#Cc3ccccc3)cc2)[C@H]2CN(Cc3cncnc3)CCCCN21	-7.8*
COc1ccc(NC(=O)N2CCCCN3[C@@H](CO)[C@@H](c4ccc(-c5ccccc5F)cc4)[C@@H]3C2)cc1	-1.2
OC[C@@H]1[C@@H](c2ccc(-c3ccccc3F)cc2)[C@@H]2CN(Cc3ccncc3)CCCCN12	-1.5
O=C(Nc1ccc(Cl)cc1)N1C[C@H]2[C@@H](c3ccccc31)[C@@H](CO)N2CC1CCCCC1	2.7
Cc1ccc(NC(=O)Nc2ccc3c(c2)C(=O)N(C)[C@@H]2CC[C@@H](CC(=O)NCC(F)(F)F)O[C@H]2CO3)cc1	-0.86
O=C(NC1CCCC1)N1CCCCN2[C@H](CO)[C@@H](c3ccc(-c4cncnc4)cc3)[C@H]2C1	2.2
COc1ccc(CN2C[C@@H](O)COC[C@H]3O[C@@H](CC(=O)N(C)C)CC[C@@H]32)cc1	-0.76
O=C(NC1CCCC1)N1CCCCN2[C@@H](CO)[C@H](c3ccc(-c4cncnc4)cc3)[C@@H]2C1	1.9
CC(=O)N1CCCCN2[C@H](CO)[C@@H](c3ccc(C#Cc4ccccc4F)cc3)[C@@H]2C1	-7.5*
N#C[C@@H]1[C@H](c2ccc(-c3ccccc3F)cc2)[C@H](CO)N1C(=O)c1ccccn1	-1.4
O=C1CN(S(=O)(=O)Cc2ccccc2)C[C@H]2[C@@H](c3ccc(C#Cc4ccc(F)cc4)cc3)[C@@H](CO)N12	-1.4
Cc1noc(C)c1NC(=O)Nc1ccc2c(c1)C(=O)N(C)[C@H]1CC[C@@H](CC(=O)N[C@@H]3CCN(Cc4ccccc4)C3)O[C@H]1CO2	0.42
OC[C@@H]1[C@H](c2ccc(-c3ccncc3)cc2)[C@@H]2CN(Cc3ccccn3)CCCCN12	4.1
Cc1ccccc1-c1ccc([C@H]2[C@H]3CN(C(=O)c4ccccc4)CC(=O)N3[C@H]2CO)cc1	0.77
COc1ccc(-c2ccc([C@H]3[C@H](C#N)N(C(=O)C4CCCC4)[C@H]3CO)cc2)cc1	0.47
C[C@@H]1CCCCO[C@H](CN(C)S(C)(=O)=O)[C@@H](C)CN([C@@H](C)CO)C(=O)c2cc(NC(=O)NC3CCCCC3)ccc2O1	0.059
COc1ccc(-c2ccc([C@@H]3[C@H]4CN(C(=O)NC(C)C)CCCCN4[C@H]3CO)cc2)cc1	-6.6*
O=C(NC[C@@H]1[C@H](c2ccccc2)[C@H](CO)N1CC1CCCC1)c1ccccc1	2.5
O=C(c1ccc(F)cc1)N1CC(=O)N2[C@H](C1)[C@@H](c1ccc(-c3ccccc3F)cc1)[C@@H]2CO	3.9
O=C(C1CCOCC1)N1C[C@@H]2N[C@H](C1)C2c1ccc(-c2cncnc2)cc1 (stereo partly drawn)	3.1
C/C=C/c1ccc([C@H]2[C@@H](CNC(=O)CC)N(C(=O)COC)[C@H]2CO)cc1	6.1
CC(C)NC(=O)NC[C@@H]1[C@H](c2ccccc2)[C@H](CO)N1C(=O)c1ccccc1	4.3
C[C@@H]1CN([C@H](C)CO)C(=O)c2cc(-c3cccc(C#N)c3)cnc2O[C@H]1CN(C)C(=O)C1CCOCC1	-1.5
COCC(=O)N1[C@@H]2CN(C(=O)Nc3ccccc3Cl)c3ccccc3[C@@H]2[C@@H]1CO	0.53
COc1cccc(S(=O)(=O)N2CCCCN3[C@H](CO)[C@H](c4ccc(-c5cccnc5)cc4)[C@H]3C2)c1	1.1
SMILES	IDE exosite inh
N#C[C@H]1[C@@H](c2ccccc2-c2ccccc2F)[C@H](CO)N1C(=O)c1ccccn1	0.89
COc1ccccc1-c1ccc([C@H]2[C@H](CO)N3CCCCN(C(=O)CN4CCOCC4)C[C@@H]23)cc1	-3.2*
C/C=C/c1cccc(-c2nc(C(=O)Nc3nccs3)cc3c2[C@@H](CCO)N(C(=O)NC(C)C)C3)c1	0.74
COCC(=O)N1[C@@H](C#N)[C@H](c2ccccc2-c2ccccc2F)[C@@H]1CO	0.35
Cc1ccc(-c2ccc([C@@H]3[C@@H]4CN(Cc5ccccc5F)C[C@H]3N4)cc2)cc1	0.62
N#Cc1ccc(-c2ccc(C3[C@@H]4CN(C(=O)C5CCOCC5)C[C@H]3N4)cc2)cc1 (stereo partly drawn)	1.9
O=C(CN1CCOCC1)N1CC(=O)N2[C@H](CO)[C@@H](c3ccc(/C=C/c4ccccc4)cc3)[C@H]2C1	-6*
O=C(C1CCOCC1)N1CC(=O)N2[C@H](C1)[C@H](c1ccc(C#Cc3cccc(F)c3)cc1)[C@@H]2CO	-8.4*
O=C(C[C@H]1CC[C@H]2[C@@H](COC[C@@H](O)CN2Cc2cccc(Cl)c2)O1)NCc1cccc(F)c1	-0.2
COc1ccc(-c2ccc([C@@H]3[C@@H](CO)N4CCCCN(C(=O)NC(C)C)C[C@@H]34)cc2)cc1	-4.1*
O=S(=O)(Cc1ccccc1)N1CCCCN2[C@@H](CO)[C@@H](c3ccc(C#Cc4ccccc4)cc3)[C@@H]2C1	3.3
O=C(c1cccc(F)c1)N1CC(=O)N2[C@H](CO)[C@H](c3ccc(-c4cccnc4)cc3)[C@@H]2C1	3.1
Cc1cccc(-c2ccc([C@@H]3[C@H](CO)N4C(=O)CN(C(=O)c5ccccc5)C[C@@H]34)cc2)c1	-4.6*
O=C(Nc1ccc(F)cc1)N1CCCCN2[C@H](CO)[C@@H](c3ccc(C#CC4CC4)cc3)[C@@H]2C1	1.8
CCC(=O)N1CC(=O)N2[C@@H](CO)[C@H](c3ccc(-c4ccncc4)cc3)[C@@H]2C1	1.6
O=C1CNC[C@H]2[C@H](c3ccc(C#CC4CCCCC4)cc3)[C@H](CO)N12	1.6
Cc1ccccc1-c1ccc([C@H]2[C@@H](CO)N3CCCCN(S(=O)(=O)c4ccc(F)cc4)C[C@H]23)cc1	-0.86
Cc1ccccc1-c1ccc([C@H]2[C@@H](CO)N3C(=O)CN(C(=O)Cc4ccccn4)C[C@@H]23)cc1	-17*
COCC(=O)N1CC2(C1)CN(C(=O)Nc1ccccc1F)[C@H](CO)c1[nH]c3cc(OC)ccc3c12	0.76
Cc1noc(C)c1NC(=O)N(C)C[C@H]1Oc2cc(C#CCN(C)C)ccc2S(=O)(=O)N([C@H](C)CO)C[C@H]1C	-1.5
CCS(=O)(=O)N1CCCCN2[C@H](CO)[C@H](c3ccc(-c4ccccc4C)cc3)[C@H]2C1	-8.3*
CCCC#Cc1ccc([C@H]2[C@H](CO)N3CCCCN(S(=O)(=O)c4ccccc4F)C[C@@H]23)cc1	0.098
OC[C@@H]1[C@H](c2ccc(-c3cccnc3)cc2)[C@H]2CN(CC3CC3)CCCCN12	0.7
O=C(NCC[C@@H]1CC[C@@H](NC(=O)c2ccccc2F)[C@H](CO)O1)c1cnccn1	2.2
O=C(C[C@@H]1C=C[C@@H](NC(=O)c2ccncc2)[C@@H](CO)O1)NCC1CC1	2.9
SMILES	IDE exosite inh
CCS(=O)(=O)N1CCCCN2[C@H](C1)[C@H](c1ccc(-c3ccccc3C)cc1)[C@@H]2CO	-0.65
COc1cccc(-c2ccc([C@@H]3[C@H](CO)N4C(=O)CN(C(=O)C5CCC5)C[C@@H]34)cc2)c1	-10*
OC[C@H]1[C@H](c2ccc(-c3cccnc3)cc2)[C@@H]2CN(CC3CC3)CCCCN12	1.8
O=S(=O)(Cc1ccccc1)N1CCCCN2[C@H](C1)[C@@H](c1ccc(-c3ccccc3)cc1)[C@@H]2CO	-0.2
CCCC#Cc1ccc([C@@H]2[C@H]3CN(Cc4cncnc4)CCCCN3[C@H]2CO)cc1	2.9
Cc1ccccc1-c1ccc([C@H]2[C@@H](CO)N3CCCCN(C(=O)Nc4ccc(F)cc4)C[C@H]23)cc1	-7.1*
COCC(=O)N1[C@H](C#N)[C@H](c2ccccc2-c2ccccc2F)[C@H]1CO	0.32
N#C[C@@H]1[C@@H](c2ccc(-c3cccnc3)cc2)[C@H](CO)N1C(=O)C1CCC1	1.9
